According to PubChem BioAssay (NCI):
About 83,000 compounds went through this panel and 20% of them were active in at least one assay; those are over-represented in the sample as a whole.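 The test compound was applied at a single concentration to cells in 96-well plates for 48 hours, and percent growth was recorded.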 A number with no mark means an inactive call. Activity calls are given as the source filed them. Rule for the calls: active = growth percent below 10; inactive = the rest.

Test system: UO-31 renal
Test: NCI-60 one-dose screen, 48 h (100 = growth as untreated, 0 = no growth, -100 = all killed)
Settings: 10 µM unless noted

| Compound | growth |
| --- | --- |
| O=C(Nc1cccc(F)c1)c1cc(=O)[nH]c2cc(Br)ccc12 | 51.5% |
| COC(=O)[C@]12CCC(C)(C)C[C@H]1C1=CC[C@@H]3[C@@]4(C)C/C(=C/c5cccnc5)C(=O)C(C)(C)[C@@H]4CC[C@@]3(C)[C@]1(C)CC2 | -81.6% [100 µM] (active) |
| N#C/C(C(=O)c1ccccc1)=C1/C(=O)Nc2ccc(Br)cc21 | 67.2% |
| COc1ccc(-c2cc(-c3ccc(Cl)cc3)nc(NCCCCNc3ccnc4cc(Cl)ccc34)n2)cc1 | 35.5% |
| CCCSc1nc(N)nc2nc[nH]c12 | 93.5% |
| CCN(CC)c1ccc2cc(NC(=O)OCCNC(=O)CCNC(=O)[C@H](CC(C)C)NC(=O)C(C)(C)NC(=O)C(C)(C)NC(=O)[C@H](CC(C)C)NC(=O)CCNC(=O)C(C)(C)NC(=O)[C@H](CC(C)C)NC(=O)CCNC(=O)[C@@](C)(CC)NC(=O)[C@H](C)NC(=O)CCNC(=O)C(C)(C)NC(=O)[C@H](C)NC(=O)[C@@H]3CCCN3C(=O)[C@@](C)(CC)NC(=O)[C@H](Cc3ccccc3)NC(=O)C3CCCN3C(=O)C(C)(C)NC(=O)C3CCCN3C(=O)C(C)(C)NC(C)=O)c(=O)oc2c1 (stereo partly drawn) | -80.5% (active) |
| C=C(C)[C@@H]1CC[C@]2(C(=O)N3CCN(C)CC3)CC[C@]3(C)[C@H](CC[C@@H]4[C@@]5(C)C/C(=C/c6ccncc6)[C@H](O)C(C)(C)[C@@H]5CC[C@]43C)[C@@H]12 | -61.4% [100 µM] (active) |
| CC[C@@](C)(NC(=O)[C@H](C)NC(=O)CCNC(=O)C(C)(C)NC(=O)[C@H](C)NC(=O)[C@@H]1CCCN1C(=O)[C@@](C)(CC)NC(=O)[C@H](Cc1ccccc1)NC(=O)C1CCCN1C(=O)C(C)(C)NC(=O)C1CCCN1C(=O)C(C)(C)NC(C)=O)C(=O)NCCC(=O)N[C@@H](CC(C)C)C(=O)NC(C)(C)C(=O)NCCC(=O)N[C@@H](CC(C)C)C(=O)NC(C)(C)C(=O)NC(C)(C)C(=O)N[C@@H](CC(C)C)C(=O)NCCC(=O)NCO (stereo partly drawn) | -90.7% (active) |
| C#C[C@]1(O)CC[C@H]2[C@@H]3CC=C4c5nc(Nc6ncccn6)sc5CC[C@]4(C)[C@H]3CC[C@@]21C | 83.4% |
| CC(C)(C)c1cc(C(=O)N2CCC(C(=O)NCCN)CC2)cc(C(C)(C)C)c1 | 93.3% |
| CCOC(=O)/C(C#N)=C(\C)CCc1ccccc1 | 99.6% |
| COc1ccc2c3ccnc(C(F)(F)F)c3n(CCCCN)c2c1 | 13.4% |
| O=C(O)c1cccc(CN2CCN(c3cc4c(cc3F)c(=O)c(C(=O)O)cn4C3CC3)CC2)c1O | 81.6% |
| CCN(CC)c1ccc2cc(C(Nc3ccc(Br)c(C(F)(F)F)c3)c3nnnn3C(C)(C)C)c(=O)oc2c1 (stereo not drawn) | 74% |
| O=C(NCCCNC(=O)OCc1ccc2c(Br)cc(Br)c(O)c2n1)OCc1ccc2c(Br)cc(Br)c(O)c2n1 | -100% (active) |
| C[N+](C)(C)c1ncnc2[n-]cnc12 | 87.8% |
| O=S(=O)(c1ccc(N/N=C\c2ccccc2Cl)cc1)c1ccc(N/N=C/c2ccccc2Cl)cc1 | 63.7% |
| CCCOc1ccc(-c2nc(-c3ccc(N)cc3)cs2)cc1 | 77.1% |
| O=C(NCc1ccc(Cn2c(=O)sn(-c3ccccc3)c2=O)cc1)OCc1ccc2c(Br)cc(Br)c(O)c2n1 | -100% (active) |
| N#CCCc1c[nH]c2ccccc12 | 68% |
| C=CCCCCCCCCC(=O)OC(C)C | 88.9% |
| COc1cc2c(cc1OCCCCCOc1ccc(-n3c(C)nc4ccccc4c3=O)cc1)N=C[C@@H]1CCCN1C2=O | 2.91% (active) |
| Cc1cccc(/C=C2\N=C(c3ccccc3)N(c3ccc(S(N)(=O)=O)cc3)C2=O)c1 | 99.9% |
| Clc1ccc(/C=N/Nc2nc3ccccc3s2)c(Cl)c1 | 68.2% |
| CCOC(=O)COc1c(C)cc(SSc2cc(C)c(OCC(=O)OCC)c(C)c2)cc1C | 82.4% |
| Nc1nc(Nc2ccccc2)c2ncn(Cc3cc4c(cc3Br)OCO4)c2n1 | 40.3% |
| CCOC(=O)c1c[nH]n2c(=S)ncnc12 | 84.8% |
| CC1(C)CC[C@]2(C(N)=O)CC[C@]3(C)C(=CC[C@@H]4[C@@]5(C)C/C(=C/c6cccnc6)C(=O)C(C)(C)[C@@H]5CC[C@]43C)[C@@H]2C1 | -95.1% [100 µM] (active) |
